Screening data (PubChem)
HPGD block: blocks human HPGD enzyme activity; 150,000 tested, 4.3% active; P15428; Potency, µM, without a hit: top-dose activity change, negative = inhibition, most hits filed as inhibitors; purified HPGD, NADH fluorescence kinetic, PGE2 substrate; AID 894; active = well fitted inhibition curve with a large enough effect, not every such curve was filed as active; inconclusive = small, poorly fitted or top-dose-only effect, or another doubt; inactive = no such curve, though single readings can be large or run the other way
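NADH formation kinetics: reaction with 30 uM PGE2 and 1 mM NAD+ (final), 20 nM enzyme, Tris-HCl pH 8 with Tween 20, after 15 min compound preincubation at room temperature. Fluorescence change, last versus first of five reads.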
ALDH1A1 inh: blocks purified human ALDH1A1 activity | Purified ALDH1A1, NADH fluorescence, propionaldehyde substrate | Potency, µM (top dose mostly 75.3 µM), for inactives: at the highest dose activity, negative = inhibition, usual class: inhibitors | 220,000 tested, 7.3% active; active = well fitted inhibition curve with a large enough effect, not every such curve was filed as active; inconclusive = small, poorly fitted or top-dose-only effect, or another doubt; inactive = no such curve, though single readings can be large or run the other way;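 also: plate controls were no enzyme wells and a reference inhibitor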
Tau fluor counter: counter-screen for tau fibril formation inhibitors. tau K18 P301L Alexa594 fluorescence, heparin fibrillization. Potency, µM (doses to about 57.7 µM), without a hit: at the highest dose activity change, negative = decrease. 280,000 tested, 0.93% active. AID 1463; also: nearly all actives have a fitted effect of over 55% in size
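Human K18 P301L tau (15 uM unlabeled plus 0.24 uM Alexa 594-labeled, final) in 100 mM sodium acetate pH 7 was mixed with compound and 20 uM heparin and incubated 6 hr at 37 C.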
Tau ThT inhib: tau fibrillization inhibition (ThT binding); 270,000 tested, 2.1% active; Potency, µM (highest dose often 57.4 µM), for inactives: top-dose activity, negative = inhibition, hits mostly inhibitors; AID 1460; P10636; recombinant tau K18 P301L (four-repeat tau fragment), heparin-induced fibrillization, ThT fluorescence; also: nearly all actives have a fitted effect of over 55% in size
Target sequence (P10636 561-689 P618L limits assumed): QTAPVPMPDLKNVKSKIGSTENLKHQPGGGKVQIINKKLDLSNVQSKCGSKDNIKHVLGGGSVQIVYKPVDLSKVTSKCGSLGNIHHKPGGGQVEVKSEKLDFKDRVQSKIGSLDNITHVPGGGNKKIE
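In this qHTS, human K18 P301L tau is incubated with compound and heparin for 6 hr at 37 C, and Thioflavin T fluorescence then reports fibril load.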
Tau fibril FP: inhibitors of human tau fibril formation | P10636 | K18 P301L tau heparin fibrillization, Alexa594 FP, 6 h | Potency, µM (titrated, usually from 57.7 µM), inactives show top-dose activity, negative = inhibition, actives largely listed as inhibitors | 280,000 tested, 0.39% active; also: nearly all actives have a fitted effect of over 55% in size
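K18 P301L tau (15 uM unlabeled/0.24 uM Alexa 594-labeled, final) + compound + heparin 20 uM final; 100 mM NaOAc pH 7; 6 hr 37 C; ThT 30 uM final added, 1 hr RT; FP ex 555/em 632 nm.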
JMJD2E inh: blocks human JMJD2E demethylase activity | JMJD2E catalytic domain, FDH-coupled NADH fluorescence (FDH is formaldehyde dehydrogenase) | Potency, µM (titrated, usually from 57.1 µM), for inactives: top-dose activity change, negative = inhibition, actives largely listed as inhibitors | B2RXH2 | 230,000 tested, 1.6% active; active = well fitted inhibition curve with a large enough effect, not every such curve was filed as active; inconclusive = small, poorly fitted or top-dose-only effect, or another doubt; inactive = no such curve, though single readings can be large or run the other way;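 also: 0% = wells with enzyme and -100% = buffer wells without enzyme; nearly all actives have a fitted effect of over 50% in size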
Target sequence (B2RXH2 1-337 limits assumed): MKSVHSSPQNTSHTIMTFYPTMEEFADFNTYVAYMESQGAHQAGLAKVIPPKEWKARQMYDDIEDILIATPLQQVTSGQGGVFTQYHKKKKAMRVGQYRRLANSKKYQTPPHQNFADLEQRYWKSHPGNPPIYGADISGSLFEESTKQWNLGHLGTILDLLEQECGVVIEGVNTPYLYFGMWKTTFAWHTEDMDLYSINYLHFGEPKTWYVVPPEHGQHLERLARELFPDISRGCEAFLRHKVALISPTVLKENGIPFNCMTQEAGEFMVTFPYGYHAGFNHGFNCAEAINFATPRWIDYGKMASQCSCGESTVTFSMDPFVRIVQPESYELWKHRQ
Starred values were filed as active, the others as inactive; ? = inconclusive; . = not tested or not shown; [ ] = dose if it differs, or a comment. Sampled rows, rich in hits. Any-hit rate of the full collection: about 9.9%. Unless noted, calls follow the shape of the dose curve; as a rule, active = well fitted curve in the direction sought with a large enough effect; inconclusive = small, poorly fitted or top-dose-only effect, or another doubt; inactive = no such curve, though single readings can be large; an effect the other way counts as inactive or inconclusive. Unless noted, % is scaled to controls: 0 for no effect and ±100 for the full control effect; potency is read from the fitted curve at half-maximal effect.

SMILES	HPGD block	ALDH1A1 inh	Tau fluor counter	Tau ThT inhib	Tau fibril FP	JMJD2E inh
O=C(/C=C\c1ccc(O)c(O)c1)O[C@@H]1C[C@](O)(C(=O)O)C[C@@H](O)[C@@H]1O	-1%	-1%[20.9 µM]	.	.	.	4.5µM*
N#C/C(=C\c1cc(O)c(O)c(O)c1)C(N)=O	.	.	-21%	?	-8%	1µM*
CCNC(=S)N(CCc1c(C)[nH]c2ccc(Cl)cc12)Cc1ccco1	.	0%	13µM*[quencher]	-17%	?	8%
COc1ccc(-c2noc(CSc3nnc(-c4ccncc4)n3-c3ccc(C)cc3)n2)cc1OC	.	.	-5%	-5%	2%	.
CCN(CC)CCNC(=O)c1cc(Sc2nnc(C)s2)nc2ccccc12	1.3µM*	9%	12%	13%	6%	-7%
COc1ccc(Cl)cc1Nc1ccc2cc(S(=O)(=O)N3CCCCC3)ccc2n1	.	.	10µM*[quencher]	-9%	0%	.
S=C1NCN(Cc2cccnc2)CN1c1cccc2ccccc12	.	2%	0%	-4%	3%	1%
COc1cccc(C(=O)Nc2ccc(-n3nncc3-c3ccccc3)cc2)c1OC	.	.	-19%	-10%	7%	.
Cc1ccc(S(=O)(=O)N(C)Cc2ccc(-c3nnco3)cc2)cc1	?	6%	-5%	-4%	?	6%
COc1cc([N+](=O)[O-])cc2sc(NC(=O)c3c(F)cccc3F)nc12	.	7.9µM*	-20%	?	10%	-2%
CCc1[nH]nc2c1C(c1ccc(C)o1)C(C#N)=C(N)O2 (stereo not given)	.	1%	6%[2.34 µM]	5%	-2%[2.34 µM]	1%
S=c1nc(-c2ccccc2)n(Cc2ccco2)c2c1CCCC2	?	10µM*	-13%	?	-4%	-6%
O=C(Cn1nc2ccccc2n1)N/N=C/c1cc(Cl)cc([N+](=O)[O-])c1O	.	14µM*	?	13µM*	8%	?
O=C(Nc1ccccc1)NC1CCN(Cc2nnnn2C2CCCCC2)CC1	-11%	14µM*	-3%	-1%	-1%	9%
Cc1[nH]n(-c2ccccc2)c(=O)c1C(C[N+](=O)[O-])c1ccc(Cl)cc1 (stereo not given)	28µM*	20µM*	-16%	?	9%	?
O=C(CSCc1cccc(Br)c1)NC1CC1	-21%	5%	-3%	3%	3%	2%
CCOc1ccc(CNC(=O)Cn2cc3c(n2)-c2c(oc(C(=O)N4CCOCC4)c2C)CC3)cc1	.	.	-6%	-13%	4%	.
COc1ccc(CNC(=O)CCc2nnc3n(CC(C)C)c(=O)c4ccccc4n23)cc1	.	.	-2%	-1%	2%	.
Nc1ccc2nc(-c3cc(Cl)c(N)c(Cl)c3)[nH]c2c1	103%	?	?	14µM*	14%	6%
Cc1ccc(OCCN2C(=O)c3ccccc3C2=O)c(C)c1	22µM*	5%	-17%	-10%	-2%	3%
O=C(OCCN1CCN(c2ncc(C(F)(F)F)cc2Cl)CC1)c1ccc(F)cc1	-3%	11%	-12%	-23%	-2%	16%
CN1CCc2cc3c(c4c2[C@H]1[C@H](O)c1ccccc1-4)OCO3	?	-13%	-17%	?	-2%	18µM*
N#Cc1ccccc1Cn1c(=O)n(Cc2ccc(C(=O)NCc3ccco3)cc2)c(=O)c2sccc21	-7%	25µM*	-12%	-19%	10%	?
O=c1cc(/N=C/c2coc3c(ccc4ccccc43)c2=O)[nH]c(=S)[nH]1	2.2µM*	?	-8%	?	2%	-9%
COc1ccc(C2NC(=S)NC(O)(C(F)(F)F)C2C(=O)c2cccs2)cc1 (stereo not given)	2%	10µM*	2%	0%	-3%	-10%
SMILES	HPGD block	ALDH1A1 inh	Tau fluor counter	Tau ThT inhib	Tau fibril FP	JMJD2E inh
C=CCN1C(=O)S/C(=C\c2ccc(N3CCOCC3)cc2C)C1=O	?	0.89µM*	?	?	5%	-2%
Cc1cccc(C(=O)NC(=S)NNC(=O)COc2c(C)cccc2C)c1	-4%	?	-14%	?	7%	6%
CC(C)CCNC(=O)c1nn(C)c2c1CSc1ccccc1-2	.	.	0%	2%	-4%	.
O=C1CC(Nc2ccc(N3CCOCC3)cc2)C(=O)N1c1cccc(C(F)(F)F)c1 (stereo not given)	-27%	8.9µM*	-26%	16µM*	0%	?
COc1cc(NC(=O)N2CCC(CN3CCCCCC3)CC2)cc(OC)c1OC	.	.	-8%	-11%	0%	.
CN(C)S(=O)(=O)c1ccc(Cl)c(NC(=O)COC(=O)c2ccc(O)cc2)c1	.	?	-11%	-5%	7%	-10%
CC(=O)c1c(C)[nH]c(C(=O)NCCc2ccccc2)c1C	-13%	2%	-9%	-13%	4%	4%
CC(C)(C)NC[C@H](O)COc1cccc2c1C[C@@H](O)[C@@H](O)C2	-4%	0%[20.9 µM]	.	.	.	-1%[25.5 µM]
CCCc1ccc(C(=O)NNc2ccccc2F)cc1	.	.	-9%	-16%	-12%	-18%
O=C(NCCc1ccccc1)c1c[nH]c2ccc(S(=O)(=O)Nc3ccc(F)cc3F)cc2c1=O	.	.	?	20%	?	.
Cc1cccc(N2CSC3=C(C#N)C(c4ccc(C)o4)CC(=O)N3C2)c1 (stereo not given)	8.9µM*	8.9µM*	-27%	14µM*	?	28µM*
O=C(Nc1ccc(F)cc1F)c1noc2c1CCc1ccccc1-2	.	.	-10%	-12%	-21%	.
CCc1nnc(NC(=O)CN2C(=O)/C(=C/c3cc(OC)c(OC)c(OC)c3)SC2=S)s1	-11%	1%	?	7.9µM*	?	4%
O=C(NC(=S)N1CCOCC1)c1cc2ccccc2o1	.	25µM*	4%	1%	-2%	-4%
CCOc1cc(S(=O)(=O)NCc2ccncc2)c(C)cc1C	.	-2%	-2%	-2%	-3%	-6%
CCN(C(=O)Cn1c(=O)n2nc(CCn3nc(C)cc3C)nc2c2ccccc21)c1cccc(C)c1	-4%	?	-3%	-14%	-2%	2%
Cc1ccc(N2NC(C)(c3cccs3)NC2=S)cc1 (stereo not given)	-21%	18µM*	?	16µM*	-8%	?
CN(C)CCNS(=O)(=O)N(C)C	-4%	?	.	.	.	.
N#CC1=C(N)SC2(CCCCC2)SC1c1ccccc1 (stereo not given)	?	25µM*	-15%	?	-18%	-8%
